Screen size: about 5,500 compounds; about 2,000 (36%) were called active. About 18% were inconclusive and are not listed. Rule as the data show it: active = normalized growth mostly below about 0.91 (no sharp cut-off); inconclusive = no clear call, values can overlap the other calls; inactive = mostly above about 0.92. The list shows a part of the results.
Assay: chemical genetic growth profiling, strain panel (AID 1159580);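 also: tested at 20 µM; growth read once vehicle control cultures reached saturation at 30 °C; 1 = growth at the plate median or of vehicle wells; lower values mean less growth of the strain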
Conditions: S. cerevisiae deletion strains, growth OD

Measured: normalized growth

Clc1ccc(Cn2c(CN3CCCC3)nc3ccccc32)cc1
inactive: locus YAL040C, strain CLN3, hits give low values 1.01 | locus YCL061C, strain MRC1 (second series), hits give low values 0.996 | locus YDR150W, strain NUM1, hits give low values 0.996 | locus YDR363W, strain ESC2, hits give low values 0.999 | locus YER002W, strain NOP16, hits give low values 1.01 | locus YNL128W, strain TEP1, hits give low values 1.04 | locus YNL175C, strain NOP13, hits give low values 1.02 | locus YNL197C, strain WHI3, hits give low values 1.04 | locus YNL224C, strain SQS1, hits give low values 1.02 | locus YNL322C, strain KRE1, hits give low values 0.989 | locus YOR083W, strain WHI5 (second series), hits give low values 1.02 | locus YPL055C, strain LGE1, hits give low values 0.932
